# Reference: PubChem BioAssay
# Unmarked numbers belong to inactive results. Calls of active or inactive are those of the source.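 The calls were made as follows, unless noted: active = fluorescence slope higher than the sample average by over 3 SD (cut at about -0.22 in these data, passing the limit was not always enough); inactive = the rest.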
# Target: Voltage-gated potassium channel subunit beta-2 (Rattus norvegicus) (UniProt P62483)
# Assay: KvBeta enzyme negative modulators, primary screen, biochemical, NADPH fluorescence (AID 622);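 also: slope of raw intensity against log time taken from 70 to 1610 s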
# Details: recombinant KvBeta, 4-cyanobenzaldehyde reduction, at 10 µM, active compounds read high
# Sequence of Voltage-gated potassium channel subunit beta-2 (Rattus norvegicus) (P62483 whole entry, looked up): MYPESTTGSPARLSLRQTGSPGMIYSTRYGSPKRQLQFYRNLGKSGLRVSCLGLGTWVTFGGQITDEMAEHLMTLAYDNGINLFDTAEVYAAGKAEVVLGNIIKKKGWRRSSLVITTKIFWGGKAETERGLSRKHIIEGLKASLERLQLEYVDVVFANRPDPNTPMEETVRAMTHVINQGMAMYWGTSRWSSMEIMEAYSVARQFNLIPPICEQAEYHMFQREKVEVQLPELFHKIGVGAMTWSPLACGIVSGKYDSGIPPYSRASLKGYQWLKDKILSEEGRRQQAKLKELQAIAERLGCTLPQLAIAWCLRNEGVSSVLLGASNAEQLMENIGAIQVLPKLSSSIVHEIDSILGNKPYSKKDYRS
row,Compound,fluorescence slope
1,CCOC(=O)C1CCCN(C(=O)c2cc3c(=O)n4cccc(C)c4nc3n2C)C1 (stereo not given),-0.467
2,COc1ccc(OC)c(S(=O)(=O)N2CCC(C(=O)NCc3ccccc3OC)CC2)c1,-0.517
3,CCOC(=O)N1CCN(C(=O)CSc2nnc(-c3cc(OC)cc(OC)c3)o2)CC1,-0.398
4,CCCC(=O)Nc1cnc(NC(=O)c2cccc(F)c2)cc1C,-0.563
5,COc1ccc2cc(C#N)c(SCC(=O)N3CCCC3)nc2c1,-0.57
6,c1ccc(CC2CCN(C(c3cccs3)c3nnnn3C3CCCC3)CC2)cc1 (stereo not given),-0.558
7,COc1ccc(-n2c(=O)c3c4c(sc3n3c(C)nnc23)CCCC4)cc1,-0.35
8,CN(C)S(=O)(=O)NC(c1ccccc1)c1ccccc1,-0.413
9,COc1ccc(C2=NOC(C(=O)NC3CCCCC3)C2)cc1OC (stereo not given),-0.547
10,CCCCCC1CC(CC(=O)O)C(=O)O1 (stereo not given),-0.4
11,CC(c1ccccc1)n1cnc2ccccc21 (stereo not given),-0.364
12,COc1ccc(OC)c(C2C(C(=O)Nc3ccc(F)cc3)=C(C)Nc3nc(CCCO)nn32)c1 (stereo not given),-0.427
13,Cn1c(=O)c2c(nc(Br)n2CCSc2nnnn2-c2ccccc2)n(C)c1=O,-0.36
14,O=C(Nc1ccc(S(=O)(=O)Nc2ccc(Cl)cc2)cc1)C1CCCO1 (stereo not given),-0.415
15,Fc1ccccc1Cn1nnc2c(-n3ccnc3)ncnc21,-0.519
16,O=C(c1ccc(Br)o1)N1CCN(c2ccc3nnc(-c4ccccc4)n3n2)CC1,-0.602
17,CC1Cc2nc(SCC(=O)Nc3nccs3)n(C)c(=O)c2S1 (stereo not given),-0.539
18,CCOc1cc(-c2nc(-c3ccc(C)nc3OCC)no2)cc(OCC)c1OCC,-0.601
19,CCn1c(C(C#N)/C(=N\S(=O)(=O)c2cccs2)c2ccccc2)nc2ccccc21 (stereo not given),-0.493
20,O=C(c1cnn2c1NC(c1ccco1)CC2C(F)(F)F)N1CCN(c2cccc(Cl)c2)CC1 (stereo not given),-0.382

row,Compound,fluorescence slope
1,Oc1ccc(Cl)cc1-c1cc(-c2ccccc2)n[nH]1,-0.557
2,Cc1cccc(-c2cc3nc4c(c(N5CCOCC5)n3n2)CCCC4)c1,-0.399
3,CCc1nnc(NC(=O)c2cc3ccccc3oc2=O)s1,-0.57
4,O=C(CCS(=O)(=O)c1cccc2nonc12)Nc1cccc2c1CCCC2,-0.547
5,Cc1nn(-c2ccc(F)cc2)c2c1cc(C#N)c1nc3ccccc3n12,-0.000912 (active)
6,Oc1c(C(c2ccccc2)N2CCc3ccccc3C2)sc2ncnn12 (stereo not given),-0.618
7,O=C1CN(C(=O)COC(=O)c2ccccc2NC(=O)c2ccco2)c2ccccc2N1,-0.507
8,COc1cccc(-c2noc(C3CCCN(C(=O)Cc4ccccc4)C3)n2)c1 (stereo not given),-0.609
9,CCCCCn1c(CN2CCN(C)CC2)nc2c1c(=O)n(C)c(=O)n2C,-0.571
10,CC(C)OC(=O)c1cccc(C(=O)O)n1,-0.495
11,CC1CCCCN1CCNS(=O)(=O)c1ccc2c(c1)oc(=O)n2C (stereo not given),-0.424
12,CCCc1nnc2n1N=C(c1ccc(-c3cc(Cl)ccc3Cl)o1)CS2,-0.447
13,COc1cccc(CNc2nc3nc(C)c(Cl)c(C)n3n2)c1,-0.375
14,COc1ccc(CNc2nc(NCc3ccc(OC)cc3)n(S(C)(=O)=O)n2)cc1,-0.626
15,COc1cccc(NC(=O)N(Cc2ccco2)C(C)c2cccs2)c1 (stereo not given),-0.469
16,Cc1nnc(SCC(=O)NCc2ccccc2)s1,-0.447
17,O=C(c1ccco1)N1CCN(CC2CC3C=CC2C3)CC1 (stereo not given),-0.509
18,CCOC(=O)CSc1nnc2n1C(C)(C)Cc1ccccc1-2,-0.384
19,CCN(CC)CCN1C(=O)C(=O)/C(=C(/O)c2c(C)[nH]c(C(=O)OC)c2C)C1c1ccccc1OC (stereo not given),-0.454
20,CCOC(=O)C(C)(C)Sc1nc2c(cnn2-c2ccc(C)cc2)c(=O)[nH]1,-0.626

# Target: Voltage-gated potassium channel subunit beta-2 (Rattus norvegicus) (UniProt P62483)
# Assay: KvBeta positive modulators, primary screen, biochemical, NADPH fluorescence (AID 623;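 active = NADPH fluorescence slope more negative than the mean of all samples by about 3 SD, 99.7% confidence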;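 also: fluorescence intensity change per second fitted from 20 to 320 s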)
# Details: Recombinant KvBeta, NADPH fluorescence decrease slope, 10 min; at 10 µM; active compounds read low
row,Compound,NADPH fluorescence slope
1,CCOC(=O)C1CCCN(C(=O)c2cc3c(=O)n4cccc(C)c4nc3n2C)C1 (stereo not given),-1.3e-05
2,COc1ccc(OC)c(S(=O)(=O)N2CCC(C(=O)NCc3ccccc3OC)CC2)c1,-1.4e-05
3,CCOC(=O)N1CCN(C(=O)CSc2nnc(-c3cc(OC)cc(OC)c3)o2)CC1,-5.6e-05
4,CCCC(=O)Nc1cnc(NC(=O)c2cccc(F)c2)cc1C,4e-05
5,COc1ccc2cc(C#N)c(SCC(=O)N3CCCC3)nc2c1,-2.5e-05
6,c1ccc(CC2CCN(C(c3cccs3)c3nnnn3C3CCCC3)CC2)cc1 (stereo not given),3.9e-05
7,COc1ccc(-n2c(=O)c3c4c(sc3n3c(C)nnc23)CCCC4)cc1,-2.4e-05
8,CN(C)S(=O)(=O)NC(c1ccccc1)c1ccccc1,-3.1e-05
9,COc1ccc(C2=NOC(C(=O)NC3CCCCC3)C2)cc1OC (stereo not given),-4.1e-05
10,CCCCCC1CC(CC(=O)O)C(=O)O1 (stereo not given),-5.4e-05
11,CC(c1ccccc1)n1cnc2ccccc21 (stereo not given),-6.9e-05
12,COc1ccc(OC)c(C2C(C(=O)Nc3ccc(F)cc3)=C(C)Nc3nc(CCCO)nn32)c1 (stereo not given),8.4e-06
13,Cn1c(=O)c2c(nc(Br)n2CCSc2nnnn2-c2ccccc2)n(C)c1=O,-4.2e-05
14,O=C(Nc1ccc(S(=O)(=O)Nc2ccc(Cl)cc2)cc1)C1CCCO1 (stereo not given),-4.8e-05
15,Fc1ccccc1Cn1nnc2c(-n3ccnc3)ncnc21,3.6e-05
16,O=C(c1ccc(Br)o1)N1CCN(c2ccc3nnc(-c4ccccc4)n3n2)CC1,-3.4e-05
17,CC1Cc2nc(SCC(=O)Nc3nccs3)n(C)c(=O)c2S1 (stereo not given),-2.7e-05
18,CCOc1cc(-c2nc(-c3ccc(C)nc3OCC)no2)cc(OCC)c1OCC,-1.4e-05
19,CCn1c(C(C#N)/C(=N\S(=O)(=O)c2cccs2)c2ccccc2)nc2ccccc21 (stereo not given),-3.2e-06
20,O=C(c1cnn2c1NC(c1ccco1)CC2C(F)(F)F)N1CCN(c2cccc(Cl)c2)CC1 (stereo not given),-6e-05

row,Compound,NADPH fluorescence slope
1,Oc1ccc(Cl)cc1-c1cc(-c2ccccc2)n[nH]1,-1.3e-05
2,Cc1cccc(-c2cc3nc4c(c(N5CCOCC5)n3n2)CCCC4)c1,1e-05
3,CCc1nnc(NC(=O)c2cc3ccccc3oc2=O)s1,-2e-05
4,O=C(CCS(=O)(=O)c1cccc2nonc12)Nc1cccc2c1CCCC2,1.6e-05
5,Cc1nn(-c2ccc(F)cc2)c2c1cc(C#N)c1nc3ccccc3n12,1.1e-05
6,Oc1c(C(c2ccccc2)N2CCc3ccccc3C2)sc2ncnn12 (stereo not given),-3.4e-05
7,O=C1CN(C(=O)COC(=O)c2ccccc2NC(=O)c2ccco2)c2ccccc2N1,-8.2e-05
8,COc1cccc(-c2noc(C3CCCN(C(=O)Cc4ccccc4)C3)n2)c1 (stereo not given),-8.5e-06
9,CCCCCn1c(CN2CCN(C)CC2)nc2c1c(=O)n(C)c(=O)n2C,-3e-06
10,CC(C)OC(=O)c1cccc(C(=O)O)n1,-2.4e-05
11,CC1CCCCN1CCNS(=O)(=O)c1ccc2c(c1)oc(=O)n2C (stereo not given),-6.8e-05
12,CCCc1nnc2n1N=C(c1ccc(-c3cc(Cl)ccc3Cl)o1)CS2,-5.1e-05
13,COc1cccc(CNc2nc3nc(C)c(Cl)c(C)n3n2)c1,2.9e-05
14,COc1ccc(CNc2nc(NCc3ccc(OC)cc3)n(S(C)(=O)=O)n2)cc1,-1.8e-05
15,COc1cccc(NC(=O)N(Cc2ccco2)C(C)c2cccs2)c1 (stereo not given),2.7e-05
16,Cc1nnc(SCC(=O)NCc2ccccc2)s1,-2.7e-05
17,O=C(c1ccco1)N1CCN(CC2CC3C=CC2C3)CC1 (stereo not given),2.8e-05
18,CCOC(=O)CSc1nnc2n1C(C)(C)Cc1ccccc1-2,-8.4e-05
19,CCN(CC)CCN1C(=O)C(=O)/C(=C(/O)c2c(C)[nH]c(C(=O)OC)c2C)C1c1ccccc1OC (stereo not given),-4.2e-05
20,CCOC(=O)C(C)(C)Sc1nc2c(cnn2-c2ccc(C)cc2)c(=O)[nH]1,-2.5e-05
